Assay results: PubChem BioAssay (EPA / NIEHS)
Results filed as inconclusive are left out. Calls of active or inactive are those of the source. The calls were made as follows, unless noted: active = hit-call score of the fitted dose curve at least 0.9, where 1 is the maximum; inconclusive = response in the unintended direction; inactive = score below 0.9.

Experiments:
[1] = Tanguay_ZF_120hpf_PE_legacy: (Legacy) Oregon State University Tanguay Lab 120 Hour Post-fertilization zebrafish Assay for Pericardial Edema (AID 2283640);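 as to AC50: potency for increased incidence of pericardial edema versus DMSO baseline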
How it was run: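 Tropical 5D wild-type zebrafish embryos were exposed statically to 120 hpf at 28C, sealed and foil-covered, in 0.64% DMSO final. Pericardial edema was scored present/absent by brightfield microscopy; dead embryos were not scored.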

[2] = Tanguay_ZF_120hpf_PFIN_legacy: (Legacy) Oregon State University Tanguay Lab 120 Hour Post-fertilization zebrafish Assay for Pectoral Fin Malformation (AID 2283648);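 also: each larva judged yes or no for fin defect by brightfield with dead larvae skipped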
How it was run: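 Tropical 5D wild-type embryos, dechorionated with pronase at 4 hpf, were placed singly in wells at 6 hpf and statically exposed until 120 hpf at 28C, sealed and dark, with 0.64% (vol/vol) final DMSO; pectoral fin malformation scored present/absent.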

[3] = Tanguay_ZF_120hpf_CFIN_legacy: (Legacy) Oregon State University Tanguay Lab 120 Hour Post-fertilization zebrafish Assay for Caudal Fin Malformation (AID 2283649)
How it was run: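 Tropical 5D wild-type embryos, dechorionated with pronase at 4 hpf, were placed singly in wells at 6 hpf and statically exposed to compound at 28C until 120 hpf (0.64% DMSO). Caudal fin malformation was scored present/absent by brightfield microscopy.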

[4] = Tanguay_ZF_120hpf_PIG_legacy: (Legacy) Oregon State University Tanguay Lab 120 Hour Post-fertilization zebrafish Assay for Pigmentation Malformation (AID 2283650)
How it was run: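 Tropical 5D wild-type zebrafish embryos, dechorionated with pronase at 4 hpf, were exposed singly from 6 hpf to 120 hpf statically at 28C in sealed, dark plates with 0.64% DMSO; pigmentation scored present/absent by brightfield microscopy, fitted against DMSO.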

[5] = Tanguay_ZF_120hpf_SWIM_legacy: (Legacy) Oregon State University Tanguay Lab 120 Hour Post-fertilization zebrafish Assay for Swim Bladder Malformation (AID 2283654);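 also: swim bladder malformation in each larva scored yes or no under brightfield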
How it was run: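 Dechorionated Tropical 5D wild-type embryos, placed singly from 6 hpf, were statically exposed at 28C to 120 hpf with 0.64% DMSO final; swim bladder malformation was scored present/absent by brightfield microscopy, gain of signal relative to DMSO controls.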

[6] = Tanguay_ZF_120hpf_TRUN_legacy: (Legacy) Oregon State University Tanguay Lab 120 Hour Post-fertilization zebrafish Assay for Truncated Body (AID 2283655)
How it was run: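 Tropical 5D wild-type embryos, dechorionated with pronase at 4 hpf, were placed singly in wells at 6 hpf and statically exposed at 28C until 120 hpf, final DMSO 0.64%. Truncated body was scored present/absent by brightfield microscopy.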

[7] = Tanguay_ZF_120hpf_NC_legacy: (Legacy) Oregon State University Tanguay Lab 120 Hour Post-fertilization zebrafish Assay for Notochord and Tail Malformation (AID 2283656)
How it was run: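 Dechorionated Tropical 5D wild-type zebrafish embryos, one per well from 6 hpf, statically exposed to 120 hpf at 28C in 0.64% DMSO final. Notochord distortion scored present/absent by brightfield; dead embryos excluded.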

[8] = Tanguay_ZF_120hpf_TR_legacy: (Legacy) Oregon State University Tanguay Lab 120 Hour Post-fertilization zebrafish Assay for Touch Response (AID 2283667)
How it was run: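 Tropical 5D wild-type zebrafish embryos were exposed statically in sealed, foil-covered plates at 28C until 120 hpf, with 0.64% (vol/vol) final DMSO. Touch response was scored as present or absent; embryos that died were not scored.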

[9] = CCTE_Padilla_ZF_144hpf_TERATOSCORE: (Legacy) CCTE's 144 Hour Post-fertilization zebrafish Assay Teratoscore, Padilla Lab (AID 2283679; active = hit-call score of the fitted dose curve at least 0.9, where 1 is the maximum; inactive = score below 0.9;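 as to AC50: zebrafish embryos with chorions exposed by immersion from 6-8 hpf to 5 dpf with daily renewal; teratogenicity score from eye scoring of death hatching and malformations at 144 hpf; higher score means more developmental defects relative to DMSO baseline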)
How it was run: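 Larvae scored by eye at 144 hpf for death, hatching and malformations after a day in clean Hanks'. Before that, daily-renewed exposure at 80 uM (0.4% DMSO, 26C) from roughly 6-8 hpf through 5 dpf, 4 embryos per chemical.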

[10] = Tanguay_ZF_120hpf_SOMI_legacy: (Legacy) Oregon State University Tanguay Lab 120 Hour Post-fertilization zebrafish Assay for Somite Malformation (AID 2283647)
How it was run: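 Tropical 5D wild-type zebrafish embryos, dechorionated with pronase at 4 hpf, were placed singly at 6 hpf and statically exposed until 120 hpf at 28C in 0.64% DMSO. Somite malformation was scored present/absent by brightfield microscopy versus DMSO.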

[11] = Tanguay_ZF_120hpf_CIRC_legacy: (Legacy) Oregon State University Tanguay Lab 120 Hour Post-fertilization zebrafish Assay for Circulatory Malformation (AID 2283651)
How it was run: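 Read-out: presence or absence of circulatory malformation at 120 hpf, scored by brightfield microscopy, fitted in the gain-of-signal direction against DMSO baseline. Wild-type 5D larvae were exposed from 6 hpf after enzymatic chorion removal.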

[12] = Tanguay_ZF_120hpf_BRAI_legacy: (Legacy) Oregon State University Tanguay Lab 120 Hour Post-fertilization zebrafish Assay for Brain Malformation (AID 2283641)
How it was run: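 Tropical 5D wild-type zebrafish embryos were exposed statically in sealed, foil-covered plates at 28C until 120 hpf, with 0.64% (vol/vol) final DMSO. Brain malformation was scored present/absent by brightfield microscopy, relative to DMSO baseline.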

[13] = system: Thyroperoxidase (TPO), gene 54314; test: CCTE_Simmons_AUR_rTPO: CCTE's Amplex UltraRed Assay for Thyroperoxidase (TPO) Inhibition, Simmons Lab (AID 2283662);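 also: potency for loss of signal meaning inhibition of peroxidase activity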
How it was run: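 Endpoint is decreased Amplex UltraRed fluorescence after a 30-min, 37C reaction of rat thyroid microsomes with 300 uM H2O2. Eight test concentrations (5 nM–87.5 uM final) in 0.5% DMSO, three biological replicates each.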

[14] = CCTE_Simmons_CellTiterGLO_HEK293T: Viability Assessment in CCTE's Assays for Thyroperoxidase (TPO) Inhibition, Simmons Lab (AID 2283665)
How it was run: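 HEK293T, 10 000 cells/well, DMEM + 1% FBS; 8-pt titration 5 nM–87.5 uM [final], 0.5% DMSO; 24 hr, 37C, 5% CO2; CellTiter-Glo luminescence; n=3 biological replicates.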

SMILES	outcome [1]	outcome [2]	outcome [3]	outcome [4]	outcome [5]	outcome [6]	outcome [7]	outcome [8]	outcome [9]	outcome [10]	outcome [11]	AC50 [1]	AC50 [5]	AC50 [9]	outcome [12]	AC50 [13]	outcome [14]
NCC1(Cc2noc(=O)[nH]2)CCCCC1	inactive	inactive	inactive	inactive	inactive	inactive	inactive	inactive									
CC1(C)NC(=O)NC1=O	inactive	inactive	inactive		inactive	inactive	inactive		inactive								
CCCCCCCCCCCCCCCC	inactive	inactive	inactive	inactive	inactive	inactive	inactive	inactive		inactive							
CCCCCCCCCCCC(=O)OC	inactive	inactive	inactive	inactive	inactive	inactive	inactive	inactive		inactive	inactive						
C=CCOC(=O)c1ccccc1C(=O)OCC=C		inactive		inactive		inactive	inactive	inactive		inactive		46.9 µM (active)	46.4 µM (active)	16.6 µM (active)			
CNCc1cc(F)ccc1Oc1ccc(Cl)c(Cl)c1		inactive	inactive	inactive	inactive		inactive							15.7 µM (active)	inactive		
Nc1ccc(S(=O)(=O)c2ccc(N)cc2)cc1		inactive	inactive	inactive	inactive	inactive	inactive	inactive		inactive						6.89 µM (active)	inactive
